In the library only some 6.6% were active in any assay of this set; here they are far more common.
Beta cell apopt = beta cell apoptosis inhibition; protection from apoptosis, % (test concentration not listed); INS-1E cytokine-induced death, ATP luminescence, 48 h; percent of positive-control rescue, neutral wells zero; AID 435005; 0.8% of 300,000 active;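 active = Every replicate reaches about 75%, or at least half do and their mean reaches it too, limit read from the data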;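 note: 0% = cytokine-treated negative control wells and 100% = positive control rescue; higher means more ATP so stronger rescue from cytokine killing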
Mdm2-MdmX inh = human Mdm2/MdmX binding inhibition; SaOS-2 split-luciferase Mdm2/MdmX complementation, luminescence; inhibition, % at 8 µM; 3% of 330,000 active;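 active = inhibition of at least 50% at 8 µM in the primary screen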
Gli-Sufu block = Gli-Sufu pathway antagonism; Sufu-KO-LIGHT fibroblasts, Gli luciferase reporter luminescence; inhibition, % at 5 µM; 0.74% of 340,000 active;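 active = inhibition above about 55%, limit read from the data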;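 note: 0% = DMSO-treated cells and 100% = wells with medium but no cells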
GRIN3A LBD mod = NR3A (human) ligand-binding domain modulation; NR3A LBD differential scanning fluorimetry, Tm shift; 0% = protein alone, 100% = glycine-bound protein; Tm shift relative to glycine control, % at 25 µM; 2.5% of 340,000 active; AID 1259313;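 active = melting temperature shift of at least 10% of the positive control shift, at one fixed dose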
MPTP block = inhibitors of mitochondrial permeability transition pore. 1.4% of 360,000 active. isolated mouse mitochondria, Ca2+ swelling absorbance, 30 min. inhibition, % at 10 µM;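 active = inhibition of 50% or more, scaled per plate between neutral and stimulator controls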;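 note: 0% = DMSO wells given calcium and 100% = 1 mM EGTA wells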
CSC inhib = blocks cancer stem cells; cancer stem cell-like cells viability, luminescence; inhibition, % at 7.5 µM; 1.1% of 300,000 active; in the data active = inhibition above about 75%; tested in HMLE shEcad cells
Mdm2 MdmX conf = confirmation of human Mdm2/MdmX interaction inhibitors. 55% of 10,000 active. Mdm2-MdmX binding, luminescent assay. shares compounds with Mdm2-MdmX inh. inhibition, % at 8 µM; in the data active = inhibition above about 40%
FLuc counter = full-length luciferase inhibition in Mdm2/MdmX counter-screen; shares compounds with Mdm2-MdmX inh; SaOS-2 full-length luciferase counterscreen, luminescence; inhibition, % at 8 µM; 77% of 6,200 active; AID 504607;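 active = mean inhibition at 8 µM reaching about 37%, which flags the compound as non-specific, limit read from the data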;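 note: p53-null SaOS-2 cells with luciferase driven by a doxycycline-inducible promoter; compound on cells about two nights before reading with doxycycline added after day one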
* hit, by the source's call; . = no result given.

SMILES | Beta cell apopt | Mdm2-MdmX inh | Gli-Sufu block | GRIN3A LBD mod | MPTP block | CSC inhib | Mdm2 MdmX conf | FLuc counter
CC(=O)Nc1ccc(-c2csc(NNC(=O)c3ccc(C)cc3)n2)cc1 | -10 | 14 | -7 | -1 | 2 | -2 | . | .
Cc1ccc(Nc2c(N)c(=O)oc3ccccc23)cc1 | 8 | 58* | 5 | -2 | 8 | 41 | 37 | .
COc1ccc(-c2nc(NC(=O)c3cc(C(C)(C)C)nn3C)sc2C)cc1 | 85* | 61* | 14 | 2 | 2 | 81* | 32 | .
O=C(COC(=O)Cc1ccc(Br)cc1)NCc1ccc2c(c1)OCO2 | . | 25 | -6 | 0 | 0 | . | . | .
O=C(NCCCNC(=O)c1ccc(F)cc1)c1ccc(F)cc1 | -6 | -14 | -1 | 1 | 1 | -18 | . | .
Cc1cc(C)cc(NC(=O)CCn2c(=O)c3cccn3c3ccccc32)c1 | 3 | 56* | 15 | 2 | -3 | -3 | 50* | 52*
CCOc1cc(CNCCCN2CCOCC2)ccc1OCC(=O)Nc1cccc2ccccc12 | 17 | 78* | -7 | 1 | 2 | 11 | 54* | 54*
CCOc1ccc(NS(=O)(=O)c2c(C)nc3sccn3c2=O)cc1 | -4 | 0 | 6 | -1 | 0 | -13 | . | .
C=C[C@H](Cc1ccccc1)N(Cc1ccccc1)S(=O)(=O)N(Cc1ccccc1)[C@H](C=C)Cc1ccccc1 | 82* | 90* | 21 | 1 | 1 | 21 | 63* | 86*
O=C(COc1ccc2ccccc2c1)NNC(=O)C(=O)Nc1ccccc1 | 21 | 53* | -40 | -7 | 6 | 5 | 60* | 99*
CC(C)OCc1c(C(=O)OC/C(O)=C(\C#N)c2nc3ccccc3[nH]2)oc2ccccc12 | 4 | 57* | -3 | -1 | 1 | -2 | -5 | .
COc1ccc(CCNC(=O)CCc2nnc(Cc3ccc4c(c3)OCO4)o2)c(OC)c1 | -2 | 36 | 12 | 0 | 1 | -11 | . | .
COc1ccc(-n2c(C)c([N+](=O)[O-])c3ccc(O)c(CN4CCCCC4)c32)cc1 | 3 | 77* | -13 | 3 | 0 | 15 | 58* | 29
CCC(C)n1c(SCC(=O)Nc2ccccc2C(F)(F)F)nc2ccsc2c1=O (centres undefined) | -1 | -9 | 3 | 0 | 3 | 1 | . | .
COc1cc(NC(=O)c2c(-c3ccccc3Cl)noc2C)c2ncccc2c1 | 15 | 24 | 9 | -4 | 4 | 46 | . | .
C[C@@H]1CN([C@@H](C)CO)C(=O)CCCn2cc(nn2)CO[C@H]1CN(C)S(=O)(=O)c1cn(C)cn1 | . | . | . | . | -2 | . | . | .
Cc1ccc(C)c(NS(=O)(=O)c2ccc(-c3cnc(C4CC4)o3)cc2)c1 | 47 | 71* | 48 | -14 | 6 | 75* | 55* | 81*
Cc1sc2ncnc(NCC(c3ccccc3)N(C)C)c2c1C (centres undefined) | 9 | -19 | 8 | 0 | 4 | 8 | . | .
COc1ccc(CN(C)C(=O)c2oc3ccccc3c2CSC)cc1F | 1 | 16 | -13 | 1 | 2 | 12 | . | .
COc1cc(CNC(C)c2ccccc2)cc(Cl)c1OCC(=O)Nc1ccccc1 (centres undefined) | -6 | 68* | 27 | -1 | 0 | 27 | 56* | 51*
Cc1nc(SCC(=O)NCC2CCCO2)c2cc(-c3ccccc3)sc2n1 (centres undefined) | 2 | 71* | -20 | -1 | -1 | . | 15 | .
COc1ccc(-c2ccc([C@H]3[C@@H]4C=CCC[C@@]4(C)C(=O)N3Cc3ccccc3)c(F)c2)cc1OC | 25 | 63* | 6 | 0 | -1 | 30 | 22 | .
Cc1c(CCOC(=O)c2ccccc2)sc[n+]1CC(=O)c1ccc(Br)cc1 | 6 | 12 | -3 | 0 | -1 | . | . | .
Cc1cccc(OCC(=O)NC(C)C(=O)N/N=C/c2c(OCc3ccccc3)ccc3ccccc23)c1 (centres undefined) | 5 | 76* | -22 | 0 | 2 | . | 36 | 69*
CN(C)CCCN(C(=O)COc1ccccc1)c1nc2cc3c(cc2s1)OCO3 | -7 | -10 | 15 | 2 | -1 | -4 | . | .
SMILES | Beta cell apopt | Mdm2-MdmX inh | Gli-Sufu block | GRIN3A LBD mod | MPTP block | CSC inhib | Mdm2 MdmX conf | FLuc counter
Cn1cc(CNCc2cnc3ccccn23)c(-c2ccc(Oc3ccccc3)cc2)n1 | 3 | 29 | 7 | 3 | 31 | -2 | . | .
COc1ccc(OCCN2CCN(C(=O)c3ccc(OC)c(OC)c3)CC2)cc1 | 1 | 0 | 24 | -2 | 0 | -23 | . | .
CCOC(=O)c1c(NC(=O)c2cc(C)on2)c2cc([N+](=O)[O-])ccc2n1C | 27 | 85* | -2 | -2 | . | 14 | 6 | .
COc1ccc(NC(=O)C(=O)N/N=C\c2ccc(CNC(=O)C(=O)Nc3ccc(C)c(C)c3)o2)c(OC)c1 | . | 92* | 11 | 2 | . | . | 46* | 95*
COc1ccc(CN2CCN(C(=O)CCC(=O)c3ccc(C)s3)CC2)cc1OC | -2 | -10 | -5 | -2 | 0 | . | . | .
CC(C)CCNCC(O)CON=C1c2ccccc2-c2ccccc21 (centres undefined) | 29 | 95* | 20 | -6 | 18 | 52 | 41* | 69*
O=c1/c(=C/c2ccccn2)sc2nc3ccccc3n12 | 1 | -56 | -3 | 2 | -2 | -14 | . | .
CCCCn1c(N)c(N(C)C(=O)c2ccc(-n3cccn3)cc2)c(=O)[nH]c1=O | -2 | 5 | -3 | 3 | -1 | . | . | .
Cc1ccnc(N2C(=O)c3ccccc3C2Nc2ccccc2Cl)c1 (centres undefined) | -2 | 34 | 3 | -4 | 0 | 3 | . | .
CCCCNc1nc2ccccc2nc1Cl | 1 | 10 | -2 | -1 | 0 | 12 | . | .
Nc1nccc(NCCSCc2ccccc2)n1 | . | . | 13 | -1 | 0 | . | . | .
COc1ccc(Nc2nc(-c3ccccc3)nc3ccccc23)cc1S(=O)(=O)N1CCOCC1 | 22 | 79* | 9 | 11* | 5 | 54 | 77* | 63*
C=C(C(=O)Oc1ccccc1C(C)(C)C)c1ccccc1 | 7 | 96* | . | . | . | 103* | 49* | 34
Cc1cc(N/N=C/c2ccc(O)cc2)c2cccc(C)c2n1 | 43 | 66* | 22 | 12* | 2 | 23 | 4 | .
